Measured values reported in PubChem BioAssay AID1851 (National Center for Advancing Translational Sciences (NCATS), 2009).
Screen size: about 16,000 compounds; about 5,700 (36%) were called active. Another 24% or so got no clear call; they are omitted. Calls follow the shape of the dose curve; as a rule, active = well fitted curve in the direction sought with a large enough effect; inconclusive = small, poorly fitted or top-dose-only effect, or effect the other way; inactive = no such curve, though single readings can be large or run the other way. The list shows a part of the results.

The compounds below were run against Cytochrome P450 1A2 (Homo sapiens) (UniProt P05177) (assay: Cytochrome panel assay with activity outcomes). Details: recombinant CYP, pro-luciferin dealkylation, luminescence, p450-cyp1a2; series mostly up to 57.1 µM.
Sequence of Cytochrome P450 1A2 (Homo sapiens) (P05177 whole entry, looked up): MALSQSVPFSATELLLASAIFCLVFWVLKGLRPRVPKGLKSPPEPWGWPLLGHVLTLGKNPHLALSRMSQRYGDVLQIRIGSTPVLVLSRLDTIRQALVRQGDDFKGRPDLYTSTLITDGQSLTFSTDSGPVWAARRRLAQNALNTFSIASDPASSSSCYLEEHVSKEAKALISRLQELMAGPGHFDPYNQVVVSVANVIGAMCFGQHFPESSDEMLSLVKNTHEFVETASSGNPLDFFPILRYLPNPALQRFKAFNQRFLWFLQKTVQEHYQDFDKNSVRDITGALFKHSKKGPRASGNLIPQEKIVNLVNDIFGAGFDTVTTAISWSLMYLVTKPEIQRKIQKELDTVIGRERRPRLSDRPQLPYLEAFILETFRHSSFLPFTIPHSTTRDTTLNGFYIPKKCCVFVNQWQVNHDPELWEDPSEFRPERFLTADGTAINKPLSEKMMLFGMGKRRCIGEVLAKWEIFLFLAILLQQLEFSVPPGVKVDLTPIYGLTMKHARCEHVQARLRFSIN
% is scaled to controls: 0 for no effect and ±100 for the full control effect.

Structure (SMILES) | AC50 | activity, negative = inhibition
C[N+]1([O-])[C@@H]2CC(OC(=O)[C@@H](CO)c3ccccc3)C[C@@H]1[C@H]1O[C@H]12 (stereo not given in full) | inactive | –
N=C1c2ccccc2CN1NC(=O)c1ccc(Cl)cc1 | inactive | –
CCCN(CCC)C(=O)Cc1c(-c2ccc(Cl)cc2)nc2c(Cl)cc(Cl)cn12 | inactive | –
N[C@H]1C[C@H]1c1ccccc1 | 5.01 µM (active) | –
CC[C@]1(OC(=O)CN)C(=O)OCc2c1cc1n(c2=O)Cc2cc3ccccc3nc2-1 | – | -17.6% [at 2.29 µM] (inactive)
COc1cc(OC)c(/C=C2/C(=O)Nc3ccccc32)c(OC)c1 | 0.501 µM (active) | –
NC(N)=Nc1ccc2[nH]c3c(c2c1)C[C@]1(O)[C@@H]2Cc4ccc(O)c5c4[C@]1(CCN2CC1CC1)[C@@H]3O5 | inactive | –
C[C@H](N)c1cccc(Cl)c1Cl | 1.26 µM (active) | –
O=C(Cc1ccc(Cl)c(Cl)c1)N1CCCC[C@H]1CN1CCCC1 | inactive | –
c1ccc([C@H]2CNCc3ccccc32)cc1 | inactive | –
CCc1cc2c(nc1CC)CCN(CC/C(C)=N/OC)C2 | – | -0.582% [at 11.4 µM] (inactive)
C[N+]1([O-])[C@H]2CC[C@H]1CC(OC(=O)[C@@H](CO)c1ccccc1)C2 (stereo not given in full) | – | 0.783% [at 2.29 µM] (inactive)
Nc1nc2ccc(Cl)cc2c2nc(-c3ccco3)nn12 | 0.0631 µM (active) | –
CN(N=O)C(=O)N[C@H]1C(O)OC(CO)[C@@H](O)[C@H]1O (stereo not given in full) | inactive | –
NNC(=O)c1ccc(O)cc1 | inactive | –
Cc1cc(C)cc(NC(=S)NC2CC3CCC(C2)N3Cc2ccco2)c1 (stereo not given) | inactive | –
C=CCN1CC[C@@]23c4c5ccc(O)c4O[C@H]2/C(=N\N=C2/CC[C@@]4(O)[C@H]6Cc7ccc(O)c8c7[C@@]4(CCN6CC=C)[C@@H]2O8)CC[C@]3(O)[C@@H]1C5 | inactive | –
C=Cn1ccnc1P(=S)(c1nccn1C=C)C1CCCCC1 | inactive | –
CN(C)CCCc1c[nH]c2ccccc12 | – | -12.5% [at 11.4 µM] (inactive)
NCCc1ccc(S(=O)(=O)O)cc1[N+](=O)[O-] | – | -6.66% [at 11.4 µM] (inactive)
CCCCC1(CCCC)C(=O)NC(=Nc2cccc(C)c2)NC1=O | inactive | –
C[N+]1(C)CCO[C@](O)(c2ccc(-c3ccc([C@]4(O)C[N+](C)(C)CCO4)cc3)cc2)C1 | inactive | –

Structure (SMILES) | AC50 | activity, negative = inhibition
O=C1C2CCN(CC2)C1(CO)CO | – | -15.4% [at 11.4 µM] (inactive)
O=C1c2cc([N+](=O)[O-])ccc2-c2ccc3c4ccc5c6c(ccc(c7ccc1c2c73)c64)C(=O)c1cc([N+](=O)[O-])ccc1-5 | 0.794 µM (active) | –
c1cc(CN2CCC3(CCNCC3)CC2)ccn1 | inactive | –
C[C@@]12CC[C@H]3[C@@H](CC=C4C[C@H](OS(=O)(=O)O)CC[C@]43C)[C@H]1CCC2=O | inactive | –
CCOc1ccc(C2C(C#N)=C(N)Oc3c2c(=O)oc2ccccc32)cc1 (stereo not given) | 5.01 µM (active) | –
CN1CCCC2(CCN(C(=O)c3csnn3)CC2)C1 | inactive | –
NC[C@@H](CC(=O)O)c1ccc(Cl)cc1 | inactive | –
CC(=O)Nc1ccccc1C(=O)OCC(=O)c1ccc2ccccc2c1 | 3.16 µM (active) | –
CC[N@+]1(C)CCC[C@@H](OC(=O)C(O)(c2ccccc2)c2ccccc2)C1 | inactive | –
CN1C(=O)C(=Cc2ccccc2Oc2ccc(Cl)c(F)c2)C(=O)N(C)C1=O | 22.4 µM (active) | –
N=C(N)c1ccc(-c2ccc(-c3ccc(C(=N)N)cc3)o2)cc1 | – | -1.35% [at 11.4 µM] (inactive)
C=C(C)[C@H]1CN[C@H](C(=O)O)[C@@H]1CC(=O)O | inactive | –
CCCOc1ccc2[nH]cc(C3=CCNCC3)c2n1 | 0.126 µM (active) | –
O=C(O)CCCc1ccc(N(CCCl)CCCl)cc1 | – | -10.6% [at 25.6 µM] (inactive)
c1cc(CN2CCCC3(CCNCC3)C2)ccn1 | inactive | –
CCN(CC)CC#CCOC(=O)[C@@](O)(c1ccccc1)C1CCCCC1 | 1.26 µM (active) | –
CCc1ccccc1NC(=S)NC1CC2CCC(C1)N2Cc1ccco1 (stereo not given) | inactive | –
CC(C)(C)c1o[nH]c(=O)c1C[C@H](N)C(=O)O | inactive | –
CCNC(=S)NC1CC2CCCC(C1)N2Cc1ccco1 (stereo not given) | inactive | –
NC(=O)c1cc(N2CC2)c([N+](=O)[O-])cc1[N+](=O)[O-] | inactive | –
CCCCc1ccc(C(=O)O)nc1 | inactive | –
NCCc1ccc(O)cc1 | inactive | –

Structure (SMILES) | AC50 | activity, negative = inhibition
O=C(c1ccccc1F)c1cn(Cc2ccccc2)c2ccccc12 | 7.08 µM (active) | –
C=C(C)[C@H]1CC[C@]2(CO)CC[C@]3(C)[C@@H](CC[C@H]4[C@@]5(C)CC[C@@H](O)C(C)(C)[C@@H]5CC[C@@]43C)[C@H]12 | inactive | –
CN1CCN(c2ccc([N+](=O)[O-])c(N/N=C3\CN4CCC3CC4)c2)CC1 | inactive | –
CC[C@H](C(=O)[C@H](C)[C@H](O)[C@H](C)CCc1ccc(C)c(O)c1C(=O)O)[C@H]1O[C@](CC)([C@@H]2CC[C@@](O)(CC)[C@H](C)O2)C[C@H]1C | inactive | –
CCS(=O)(=O)Nc1cccc(C(=C2CCCCC2)c2cnc[nH]2)c1 | 0.316 µM (active) | –
CCN1CCC2(CC1)NC(CO)(CO)CO2 | inactive | –
CCCCCCCCCOc1ccc2[nH]cc(CCN)c2c1 | 0.0398 µM (active) | –
CN[C@H](Cc1ccccc1)c1cccc(OC)c1O | – | -11.6% [at 11.4 µM] (inactive)
NC[C@H](O)c1ccc(O)cc1 | inactive | –
C[C@]12N[C@H](Cc3ccccc31)c1ccccc12 | inactive | –
Cn1cccc1CNCCc1ccccc1 | inactive | –
NCCCP(=O)(O)O | inactive | –
O=[N+]([O-])c1ccc(N2CCNCC2)cc1NCC1CCCO1 (stereo not given) | 1.41 µM (active) | –
N#CC(=C(/N)Sc1ccccc1N)/C(C#N)=C(/N)Sc1ccccc1N | 31.6 µM (active) | –
C=C1C(O)(c2ccccc2)C2CC[N+]1(C)CC2 (stereo not given) | inactive | –
CNC[C@H](O)c1ccc(OC(=O)C(C)(C)C)c(OC(=O)C(C)(C)C)c1 | inactive | –
COc1ccc2[nH]cc(C3=CCNCC3)c2c1 | 0.251 µM (active) | –
CC(O)(CS(=O)(=O)c1ccccc1)C(=O)Nc1cccc(C(F)(F)F)c1 (stereo not given) | inactive | –
CN1C(=O)CCS(=O)(=O)[C@H]1c1ccc(Cl)cc1 | inactive | –
CC1=C(O)C(=O)[C@H]2O[C@@H]2C1=O | inactive | –
Nc1ncnc2c1ncn2[C@@H]1O[C@@H](COP(=O)(O)CP(=O)(O)OP(=O)(O)O)[C@H](O)[C@@H]1O | inactive | –
